From a collection of fitness landscapes (doi:10.1016/j.celrep.2020.107928)
The full ranking holds about 81,000 sequences; the median of “one-hybrid fitness for binding parS DNA” is about -0.17, and the highest 2% start at about 0.51. The sample holds the highest values, similar sequences and a random draw of the others, so the mix is not that of the screen.

B1: Caulobacter ParB omega fusion; a variant is named by its letters at X, in order, B8GW30 (parent)
chain: MESVVVGEPGMSEGRRGLGRGLSALLGEVDAAPAQAPGEQLGGSREAPIEILQRNPDQPRRTFREEDLEDLSNSIREKGVLQPILVRPSPDTAGEYQIVAGERAWRAAQRAGLKTVPIMVRELDDLAVLEIGIIENVQRADLNVLEEALSYKVLMEKFERTQENIAQTIGKSXSHVANXMRLLXLPDEVQSYLVSGELTAXHARAIAAAADPVALAKQIIEGGLSVRETEALARKAPNLSAGKSKGGRPPRVKDTDTQALESDLSSVLGLDVSIDHRGSTGTLTITYATLEQLDDLCNRLTRGI

Variants of: B1
Experiment: one-hybrid fitness for binding parS DNA (scaled: cognate 1, non-cognate 0); higher = stronger binding
Settings: with parS DNA site
In short: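 Caulobacter ParB libraries with four specificity codons randomised were screened by bacterial one-hybrid selection in the E. coli USO strain, using a HIS3 reporter whose site lies 19 bp from the promoter. Selection ran for 48 hours at 37°C on M9 lacking histidine, with 0.1 mM IPTG and 5 mM 3-AT. Plasmids were Illumina-sequenced before and after selection, three replicate libraries were pooled, and variants with under 10 reads were dropped. Fitness is the log change in each variant's read ratio to wild type, rescaled against the cognate and non-cognate sites.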
For DIAA, the “one-hybrid fitness for binding parS DNA” value was at most 0.2.
In the case of RIFA, the “one-hybrid fitness for binding parS DNA” value is reported as 0.529.
In the case of NIAA, the “one-hybrid fitness for binding parS DNA” value is reported as at most 0.2.
For RIAA, the “one-hybrid fitness for binding parS DNA” value was 0.62.
In the case of PPGC, the “one-hybrid fitness for binding parS DNA” value is reported as at most 0.2.
For WPHF, the “one-hybrid fitness for binding parS DNA” value was at most 0.2.
EGPL was tested, and the “one-hybrid fitness for binding parS DNA” value was at most 0.2.
For RVNN, the “one-hybrid fitness for binding parS DNA” value was 0.416.
In the case of RVND, the “one-hybrid fitness for binding parS DNA” value is reported as at most 0.2.
For RVDN, the “one-hybrid fitness for binding parS DNA” value was 0.371.
For RVNS, the “one-hybrid fitness for binding parS DNA” value was 0.915.
RVDP was tested, and the “one-hybrid fitness for binding parS DNA” value was at most 0.2.
With RVDS the “one-hybrid fitness for binding parS DNA” value was 0.974.
For NYLV, the “one-hybrid fitness for binding parS DNA” value was at most 0.2.
With NSCK the “one-hybrid fitness for binding parS DNA” value was at most 0.2.
For IGDM, the “one-hybrid fitness for binding parS DNA” value was at most 0.2.
For LLDM, the “one-hybrid fitness for binding parS DNA” value was at most 0.2.
For RKNA, the “one-hybrid fitness for binding parS DNA” value was 0.834.
With RKDA the “one-hybrid fitness for binding parS DNA” value was 0.536.
In the case of NKNA, the “one-hybrid fitness for binding parS DNA” value is reported as at most 0.2.
In the case of TAPI, the “one-hybrid fitness for binding parS DNA” value is reported as at most 0.2.
With IGRG the “one-hybrid fitness for binding parS DNA” value was at most 0.2.
For CPMT, the “one-hybrid fitness for binding parS DNA” value was at most 0.2.
For RIKY, the “one-hybrid fitness for binding parS DNA” value was 0.747.
In the case of RLVY, the “one-hybrid fitness for binding parS DNA” value is reported as 0.465.
For RKKY, the “one-hybrid fitness for binding parS DNA” value was 0.492.
For RLKY, the “one-hybrid fitness for binding parS DNA” value was 0.704.
With RIVY the “one-hybrid fitness for binding parS DNA” value was 0.469.
With RCKY the “one-hybrid fitness for binding parS DNA” value was 0.716.
RPKY was tested, and the “one-hybrid fitness for binding parS DNA” value was at most 0.2.
For RTVY, the “one-hybrid fitness for binding parS DNA” value was 0.443.
In the case of RTKY, the “one-hybrid fitness for binding parS DNA” value is reported as 0.89.
In the case of QPIK, the “one-hybrid fitness for binding parS DNA” value is reported as at most 0.2.
With KIKS the “one-hybrid fitness for binding parS DNA” value was at most 0.2.
KKAL was tested, and the “one-hybrid fitness for binding parS DNA” value was at most 0.2.
With YKKT the “one-hybrid fitness for binding parS DNA” value was at most 0.2.
For ALMT, the “one-hybrid fitness for binding parS DNA” value was at most 0.2.
With EPHL the “one-hybrid fitness for binding parS DNA” value was at most 0.2.
In the case of FFHG, the “one-hybrid fitness for binding parS DNA” value is reported as at most 0.2.
For FQRT, the “one-hybrid fitness for binding parS DNA” value was at most 0.2.
For GLWL, the “one-hybrid fitness for binding parS DNA” value was at most 0.2.
For GYNP, the “one-hybrid fitness for binding parS DNA” value was at most 0.2.
With PKHV the “one-hybrid fitness for binding parS DNA” value was at most 0.2.
With LGGC the “one-hybrid fitness for binding parS DNA” value was at most 0.2.
With RDKY the “one-hybrid fitness for binding parS DNA” value was at most 0.2.
With RSKY the “one-hybrid fitness for binding parS DNA” value was 0.609.
SFKY was tested, and the “one-hybrid fitness for binding parS DNA” value was at most 0.2.
In the case of RRVY, the “one-hybrid fitness for binding parS DNA” value is reported as 0.247.
With RHKY the “one-hybrid fitness for binding parS DNA” value was 0.518.
In the case of RHYY, the “one-hybrid fitness for binding parS DNA” value is reported as 0.438.
For RHVY, the “one-hybrid fitness for binding parS DNA” value was 0.354.
For RFVY, the “one-hybrid fitness for binding parS DNA” value was 0.301.
With RRKY the “one-hybrid fitness for binding parS DNA” value was 0.856.
RFKY was tested, and the “one-hybrid fitness for binding parS DNA” value was 0.569.
In the case of RSVY, the “one-hybrid fitness for binding parS DNA” value is reported as 0.37.
With QMIF the “one-hybrid fitness for binding parS DNA” value was at most 0.2.
In the case of VKTF, the “one-hybrid fitness for binding parS DNA” value is reported as at most 0.2.
With YLRV the “one-hybrid fitness for binding parS DNA” value was at most 0.2.
With VMPR the “one-hybrid fitness for binding parS DNA” value was at most 0.2.
For CRLW, the “one-hybrid fitness for binding parS DNA” value was at most 0.2.
For GEYT, the “one-hybrid fitness for binding parS DNA” value was at most 0.2.
For RAKY, the “one-hybrid fitness for binding parS DNA” value was 0.644.
In the case of RMKY, the “one-hybrid fitness for binding parS DNA” value is reported as 0.782.
With RAVY the “one-hybrid fitness for binding parS DNA” value was 0.412.
For RMVY, the “one-hybrid fitness for binding parS DNA” value was 0.438.
With RAPY the “one-hybrid fitness for binding parS DNA” value was at most 0.2.
For KEPT, the “one-hybrid fitness for binding parS DNA” value was at most 0.2.
In the case of QTVF, the “one-hybrid fitness for binding parS DNA” value is reported as at most 0.2.
In the case of RIVS, the “one-hybrid fitness for binding parS DNA” value is reported as 1.01.
RIVP was tested, and the “one-hybrid fitness for binding parS DNA” value was at most 0.2.
For RIKP, the “one-hybrid fitness for binding parS DNA” value was at most 0.2.
For RIKS, the “one-hybrid fitness for binding parS DNA” value was 0.822.
RIVD was tested, and the “one-hybrid fitness for binding parS DNA” value was at most 0.2.
RIKD was tested, and the “one-hybrid fitness for binding parS DNA” value was at most 0.2.
In the case of NSRE, the “one-hybrid fitness for binding parS DNA” value is reported as at most 0.2.
AKIQ was tested, and the “one-hybrid fitness for binding parS DNA” value was at most 0.2.
TIGL was tested, and the “one-hybrid fitness for binding parS DNA” value was at most 0.2.
With RMGS the “one-hybrid fitness for binding parS DNA” value was 0.988.
In the case of RAGS, the “one-hybrid fitness for binding parS DNA” value is reported as 0.989.
With RCGS the “one-hybrid fitness for binding parS DNA” value was 0.945.
For RAGD, the “one-hybrid fitness for binding parS DNA” value was at most 0.2.
In the case of RMGP, the “one-hybrid fitness for binding parS DNA” value is reported as 0.235.
For RFGS, the “one-hybrid fitness for binding parS DNA” value was 0.969.
RCGP was tested, and the “one-hybrid fitness for binding parS DNA” value was at most 0.2.
In the case of RAGN, the “one-hybrid fitness for binding parS DNA” value is reported as 0.448.
For RMGD, the “one-hybrid fitness for binding parS DNA” value was at most 0.2.
In the case of RPGS, the “one-hybrid fitness for binding parS DNA” value is reported as at most 0.2.
With RFGN the “one-hybrid fitness for binding parS DNA” value was 0.435.
For RFGH, the “one-hybrid fitness for binding parS DNA” value was 0.245.
SGNV was tested, and the “one-hybrid fitness for binding parS DNA” value was at most 0.2.
In the case of PNMM, the “one-hybrid fitness for binding parS DNA” value is reported as at most 0.2.
SVIY was tested, and the “one-hybrid fitness for binding parS DNA” value was at most 0.2.
With CGSR the “one-hybrid fitness for binding parS DNA” value was at most 0.2.
With AIHE the “one-hybrid fitness for binding parS DNA” value was at most 0.2.
For NKPL, the “one-hybrid fitness for binding parS DNA” value was at most 0.2.
In the case of WVGM, the “one-hybrid fitness for binding parS DNA” value is reported as at most 0.2.
With CMEW the “one-hybrid fitness for binding parS DNA” value was at most 0.2.
With NDFI the “one-hybrid fitness for binding parS DNA” value was at most 0.2.
